Experimental findings from ChEMBL document CHEMBL3988442, “University of Dundee, Small-Polar-MMV Screening Library” (2021) are described below.

Holding throughout (design): scale not given: direction of the effect not stated beside the values
The target of experiment [1] is Protein translocase subunit SecA (Escherichia coli (strain K12)) (UniProt P10408). Briefly: Assay to Identify E. coli SecA ATPase Inhibitors. Type of experiment: functional. Conditions: 30 µM.
Experiment [2] addresses T1, Ubiquitin-activating enzyme e1, putative (Leishmania donovani (strain BPK282A1)) (UniProt E9BSI1).
T1 sequence (whole entry): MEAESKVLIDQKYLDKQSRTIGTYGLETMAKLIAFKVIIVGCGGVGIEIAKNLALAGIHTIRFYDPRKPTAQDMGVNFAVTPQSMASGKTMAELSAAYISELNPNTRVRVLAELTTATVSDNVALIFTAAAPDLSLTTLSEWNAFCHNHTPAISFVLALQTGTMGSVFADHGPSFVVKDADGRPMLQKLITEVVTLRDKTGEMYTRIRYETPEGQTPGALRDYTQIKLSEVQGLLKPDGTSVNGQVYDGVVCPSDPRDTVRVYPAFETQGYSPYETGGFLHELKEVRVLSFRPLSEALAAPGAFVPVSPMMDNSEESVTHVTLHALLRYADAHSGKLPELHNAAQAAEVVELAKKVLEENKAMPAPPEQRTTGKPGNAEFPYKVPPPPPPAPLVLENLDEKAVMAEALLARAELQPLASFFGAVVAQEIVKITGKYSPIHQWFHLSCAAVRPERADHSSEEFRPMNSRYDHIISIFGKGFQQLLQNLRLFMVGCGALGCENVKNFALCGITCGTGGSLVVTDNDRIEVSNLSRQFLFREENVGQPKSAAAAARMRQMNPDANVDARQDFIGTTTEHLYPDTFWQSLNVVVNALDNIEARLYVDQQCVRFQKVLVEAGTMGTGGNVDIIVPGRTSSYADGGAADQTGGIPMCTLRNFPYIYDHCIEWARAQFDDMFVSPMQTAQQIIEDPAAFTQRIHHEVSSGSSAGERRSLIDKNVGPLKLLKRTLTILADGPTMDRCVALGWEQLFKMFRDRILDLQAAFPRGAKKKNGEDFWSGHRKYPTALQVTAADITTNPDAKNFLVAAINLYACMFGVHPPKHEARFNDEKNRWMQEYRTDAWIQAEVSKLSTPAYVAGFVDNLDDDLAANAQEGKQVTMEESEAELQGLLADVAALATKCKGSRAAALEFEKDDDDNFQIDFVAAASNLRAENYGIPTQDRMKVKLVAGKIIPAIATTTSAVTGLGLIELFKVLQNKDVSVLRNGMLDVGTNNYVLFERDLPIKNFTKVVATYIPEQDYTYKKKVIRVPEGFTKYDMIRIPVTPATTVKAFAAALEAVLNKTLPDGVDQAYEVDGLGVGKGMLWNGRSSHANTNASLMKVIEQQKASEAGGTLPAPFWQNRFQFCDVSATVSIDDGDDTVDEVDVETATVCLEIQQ
The experiment in a line: Leishmania donovani Ubiquitin Activating Enzyme (LdE1). Type of experiment: functional. Conditions: 30 µM.

The target of experiment [3] is AMP-activated protein kinase, AMPK (Homo sapiens) (UniProt P54646+O43741+P54619+Q9UGJ0+Q9Y478+Q13131+Q9UGI9). Briefly: AMP-dependent Kinase enzyme assay. An in vitro enzyme assay that detects ADP turnover that is directly proportional to AMPK activity. This uses naive AMPK that is activated during the assay with MK-8722. Type of experiment: functional. Conditions: 30 µM.

In experiment [4] the target is Sialic acid-binding Ig-like lectin 9 (Homo sapiens) (UniProt Q9Y336). Briefly: Hs-Siglec9 ALPHAscreen SOP 20170721. Conditions: 10 µM. Background: Bead proximity is the source of the signal in Alpha formats.
Sequence of Sialic acid-binding Ig-like lectin 9 (Homo sapiens) (Q9Y336 whole entry): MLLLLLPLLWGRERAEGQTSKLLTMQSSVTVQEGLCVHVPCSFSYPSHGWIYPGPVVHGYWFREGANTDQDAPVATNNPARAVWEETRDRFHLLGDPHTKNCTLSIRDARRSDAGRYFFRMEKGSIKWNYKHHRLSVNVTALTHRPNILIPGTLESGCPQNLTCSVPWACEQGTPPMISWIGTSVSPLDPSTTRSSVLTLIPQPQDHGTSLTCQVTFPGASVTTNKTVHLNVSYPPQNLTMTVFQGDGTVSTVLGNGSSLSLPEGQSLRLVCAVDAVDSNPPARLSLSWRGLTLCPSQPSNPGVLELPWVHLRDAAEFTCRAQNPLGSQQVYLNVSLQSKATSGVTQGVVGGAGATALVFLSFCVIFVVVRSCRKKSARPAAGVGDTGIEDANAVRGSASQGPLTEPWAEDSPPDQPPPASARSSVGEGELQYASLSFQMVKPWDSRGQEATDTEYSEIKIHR
The next experiment has as its system Trypanosoma cruzi. Briefly: Trypanosoma cruzi phosphomannomutase and mannose-1-phosphate guanylyltransferase assay. Conditions: 10 µM. Type of experiment: functional.
Experiment [5] addresses T2, Arginase-2, mitochondrial (Homo sapiens) (UniProt P78540).
T2 sequence (whole entry): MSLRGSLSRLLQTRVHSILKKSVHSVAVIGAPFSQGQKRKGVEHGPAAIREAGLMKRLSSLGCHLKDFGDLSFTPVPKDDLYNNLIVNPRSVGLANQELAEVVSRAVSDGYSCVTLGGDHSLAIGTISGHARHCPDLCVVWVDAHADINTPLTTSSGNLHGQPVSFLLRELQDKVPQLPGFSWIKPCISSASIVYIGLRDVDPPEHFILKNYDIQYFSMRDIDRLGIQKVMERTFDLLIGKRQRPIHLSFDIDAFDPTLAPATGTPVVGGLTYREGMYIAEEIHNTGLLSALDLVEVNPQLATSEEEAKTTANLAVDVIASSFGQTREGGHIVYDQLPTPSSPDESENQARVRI
Briefly: in vitro enzyme assay to detect the production of urea directly proportional to the activity of Arginase II. Also: in the data most compounds retested in dose-response had high values. Type of experiment: functional. Conditions: 33.3 µM.

For experiment [6], the target named is T3, Proteasome subunit beta (Trypanosoma cruzi) (UniProt O96673).
T3 sequence (whole entry): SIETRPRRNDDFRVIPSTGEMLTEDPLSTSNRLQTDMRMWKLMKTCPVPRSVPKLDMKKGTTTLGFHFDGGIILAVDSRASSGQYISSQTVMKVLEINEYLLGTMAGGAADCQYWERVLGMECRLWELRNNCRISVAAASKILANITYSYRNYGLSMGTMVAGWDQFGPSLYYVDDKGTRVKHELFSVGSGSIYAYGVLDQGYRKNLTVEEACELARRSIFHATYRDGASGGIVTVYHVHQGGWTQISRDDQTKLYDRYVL
The experiment in a line: Trypanosoma cruzi proteasome chymotrypsin-like activity (TcProtChymo) assay. Also: in the data most compounds retested in dose-response had high values. Conditions: 9.37 µM. Type of experiment: functional.

The species named for another experiment is Homo sapiens. The experiment in a line: To identify inhibition of the IFN signalling (Jak-Stat) pathway via expression of an eGFP reporter gene under the control of an IFN-stimulated response element (ISRE) containing MxA promoter. Type of experiment: functional. Conditions: 30 µM.
For experiment [7], the target named is T4, Tyrosyl-tRNA synthetase, putative (Trypanosoma cruzi (strain CL Brener)) (UniProt Q4DSP6).
T4 sequence (whole entry): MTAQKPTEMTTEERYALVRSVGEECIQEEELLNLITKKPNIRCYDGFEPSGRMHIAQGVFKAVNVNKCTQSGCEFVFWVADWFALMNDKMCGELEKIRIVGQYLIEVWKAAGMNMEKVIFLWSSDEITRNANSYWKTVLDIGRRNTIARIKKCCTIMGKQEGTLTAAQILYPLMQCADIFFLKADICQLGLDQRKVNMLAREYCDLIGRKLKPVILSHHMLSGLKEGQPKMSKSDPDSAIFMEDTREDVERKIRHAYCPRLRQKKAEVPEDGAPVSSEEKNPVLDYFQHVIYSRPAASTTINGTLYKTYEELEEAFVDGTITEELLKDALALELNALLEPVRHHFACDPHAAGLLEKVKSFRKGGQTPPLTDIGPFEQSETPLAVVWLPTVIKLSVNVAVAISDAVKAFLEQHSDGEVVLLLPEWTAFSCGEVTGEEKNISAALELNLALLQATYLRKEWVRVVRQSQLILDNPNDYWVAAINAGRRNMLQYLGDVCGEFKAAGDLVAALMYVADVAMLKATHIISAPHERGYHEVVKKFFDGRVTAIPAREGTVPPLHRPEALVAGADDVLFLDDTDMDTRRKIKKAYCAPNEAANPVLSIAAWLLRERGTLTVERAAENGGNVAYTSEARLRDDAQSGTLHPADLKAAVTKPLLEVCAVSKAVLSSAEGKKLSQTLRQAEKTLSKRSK
Briefly: Trypanosoma cruzi tyrosyl tRNA synthetase (TcYRS) _High Tyrosine SOP. Also: in the data most compounds retested in dose-response had high values. Type of experiment: functional. Conditions: 30 µM.

Experiment [8] addresses T4, Tyrosyl-tRNA synthetase, putative (Trypanosoma cruzi (strain CL Brener)). Briefly: Trypanosoma cruzi tyrosyl tRNA synthetase (TcYRS) SOP. Type of experiment: functional. Conditions: 30 µM.
Experiment [9] has as its target Chromo domain-containing protein 1 (Saccharomyces cerevisiae (strain ATCC 204508 / S288c) (Baker's yeast)) (UniProt P32657). Briefly: ScCHD-1 Enzyme Inhibition Assay. Also: in the data most compounds retested in dose-response had high values. Conditions: 30 µM. Type of experiment: functional.

Molecules are shown by their SMILES. For some of these results: Entries with a potency or affinity are not part of this list.

Sequence of Protein translocase subunit SecA (Escherichia coli (strain K12)) (P10408 whole entry): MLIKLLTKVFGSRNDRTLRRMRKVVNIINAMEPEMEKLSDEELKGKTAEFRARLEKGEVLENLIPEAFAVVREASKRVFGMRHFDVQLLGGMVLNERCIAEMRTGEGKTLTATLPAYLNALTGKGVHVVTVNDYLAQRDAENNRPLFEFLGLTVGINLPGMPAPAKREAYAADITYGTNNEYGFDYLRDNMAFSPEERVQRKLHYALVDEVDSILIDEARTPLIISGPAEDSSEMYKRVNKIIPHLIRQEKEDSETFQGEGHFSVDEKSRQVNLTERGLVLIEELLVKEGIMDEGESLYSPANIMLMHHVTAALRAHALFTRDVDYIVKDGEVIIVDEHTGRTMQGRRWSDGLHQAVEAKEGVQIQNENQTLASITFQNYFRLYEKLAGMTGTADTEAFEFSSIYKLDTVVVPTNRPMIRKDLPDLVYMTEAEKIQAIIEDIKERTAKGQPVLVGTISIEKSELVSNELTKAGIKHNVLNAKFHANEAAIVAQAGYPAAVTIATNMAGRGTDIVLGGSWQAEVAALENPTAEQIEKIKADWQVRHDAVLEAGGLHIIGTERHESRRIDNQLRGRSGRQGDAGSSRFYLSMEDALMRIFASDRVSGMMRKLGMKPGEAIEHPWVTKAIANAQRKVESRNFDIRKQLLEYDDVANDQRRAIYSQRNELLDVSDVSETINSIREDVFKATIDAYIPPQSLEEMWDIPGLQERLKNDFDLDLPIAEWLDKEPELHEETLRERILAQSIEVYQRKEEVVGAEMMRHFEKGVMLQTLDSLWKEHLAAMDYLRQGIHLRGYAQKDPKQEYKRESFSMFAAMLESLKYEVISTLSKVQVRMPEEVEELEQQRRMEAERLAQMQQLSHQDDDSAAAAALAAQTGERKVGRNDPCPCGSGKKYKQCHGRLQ
Sequence of Chromo domain-containing protein 1 (Saccharomyces cerevisiae (strain ATCC 204508 / S288c) (Baker's yeast)) (P32657 whole entry, the tested form may be a part): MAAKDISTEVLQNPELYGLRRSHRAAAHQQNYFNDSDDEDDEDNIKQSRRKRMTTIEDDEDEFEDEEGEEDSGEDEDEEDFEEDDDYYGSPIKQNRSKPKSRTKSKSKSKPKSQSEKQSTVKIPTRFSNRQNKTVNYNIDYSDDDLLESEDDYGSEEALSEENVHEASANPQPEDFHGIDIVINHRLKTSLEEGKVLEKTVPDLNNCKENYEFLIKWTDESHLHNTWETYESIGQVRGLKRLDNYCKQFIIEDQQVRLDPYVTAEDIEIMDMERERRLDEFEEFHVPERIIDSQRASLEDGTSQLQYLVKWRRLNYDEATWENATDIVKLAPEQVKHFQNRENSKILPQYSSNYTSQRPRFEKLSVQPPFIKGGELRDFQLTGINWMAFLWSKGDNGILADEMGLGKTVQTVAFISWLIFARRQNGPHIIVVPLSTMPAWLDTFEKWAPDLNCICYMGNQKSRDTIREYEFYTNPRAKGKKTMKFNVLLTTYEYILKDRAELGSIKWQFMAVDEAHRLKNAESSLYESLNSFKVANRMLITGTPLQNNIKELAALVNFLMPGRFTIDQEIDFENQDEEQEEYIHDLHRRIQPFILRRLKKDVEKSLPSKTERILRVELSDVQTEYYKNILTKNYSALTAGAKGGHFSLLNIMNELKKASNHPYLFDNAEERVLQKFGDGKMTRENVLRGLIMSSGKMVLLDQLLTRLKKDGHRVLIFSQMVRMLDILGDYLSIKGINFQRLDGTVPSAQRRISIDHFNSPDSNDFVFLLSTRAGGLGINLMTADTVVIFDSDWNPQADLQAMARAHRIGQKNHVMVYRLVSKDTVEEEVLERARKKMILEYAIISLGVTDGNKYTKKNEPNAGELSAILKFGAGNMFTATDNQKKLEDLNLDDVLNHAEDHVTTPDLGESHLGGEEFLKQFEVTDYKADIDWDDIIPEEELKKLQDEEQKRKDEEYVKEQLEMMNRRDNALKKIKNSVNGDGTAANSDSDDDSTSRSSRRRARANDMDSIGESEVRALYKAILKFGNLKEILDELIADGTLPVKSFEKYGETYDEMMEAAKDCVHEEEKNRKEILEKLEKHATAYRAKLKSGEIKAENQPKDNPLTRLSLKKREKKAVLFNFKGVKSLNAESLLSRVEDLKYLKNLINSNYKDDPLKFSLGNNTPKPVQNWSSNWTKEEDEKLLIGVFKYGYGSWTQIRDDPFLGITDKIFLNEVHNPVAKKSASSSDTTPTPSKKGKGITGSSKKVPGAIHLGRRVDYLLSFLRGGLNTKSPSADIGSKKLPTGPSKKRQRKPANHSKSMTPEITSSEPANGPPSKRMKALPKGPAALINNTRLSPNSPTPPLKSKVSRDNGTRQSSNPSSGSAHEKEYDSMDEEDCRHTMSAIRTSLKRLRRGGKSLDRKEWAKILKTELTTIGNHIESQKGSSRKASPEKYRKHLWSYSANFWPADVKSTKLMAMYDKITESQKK

Consider `CC(C)Nc1nc(N2CCOCC2)nc2c1CN(Cc1ccoc1)CC2`, for which the Percent Effect in [1] was -4.76%; in [2], 5.33%; in experiment [3], 12.8%; in experiment [4], 1.46%; with Trypanosoma cruzi it was -1.97%; in [5], 6.76%. Further, the Percent Effect in [6] was 7.84%; in the experiment listed under Homo sapiens, 8.61%; in [7], 7.45%; in [8], 16.7%; in experiment [9], -3.95%.

For the molecule `COCC(=O)N1CC[C@@H]2O[C@@H](COCc3csc(C)n3)CC[C@@H]21`, the Percent Effect in experiment [1] is -2.35%; in experiment [2], 13.5%; in experiment [3] it was 4.29%; in [4], -14.3%; in the experiment on Trypanosoma cruzi, -2.25%; in [5], 7.96%. The Percent Effect is 26.9% in [6]; -1.3% in the experiment listed under Homo sapiens; 8.65% in experiment [7]; 12.8% in experiment [8]; -4.47% in experiment [9].

In the case of `COc1cc(CC(O)CO)c(OC)c2c1OCO2` (stereo unspecified), the Percent Effect in experiment [1] is -6.55%; in experiment [2], 14.7%; in experiment [3] it was -12.3%; in experiment [4], 4.03%; in the experiment on Trypanosoma cruzi, 6.29%; in experiment [5], -12.5%. For the same molecule, the Percent Effect in experiment [6] was 9.8%; in the experiment filed under Homo sapiens it was 5.7%; in experiment [7], 8.47%; in [8], 15.4%; in experiment [9] it was -21.2%.

As for `Cn1cc(C(=O)NCC2CCN(C(=O)NCC(F)(F)F)CC2)cn1`, the Percent Effect in experiment [1] is -2.53%; in experiment [2] it was 16.5%; in [3], -6.78%; in [4], 1.59%; in the experiment on Trypanosoma cruzi it was -0.308%; in experiment [5], 0.645%. Further, the Percent Effect in [6] was 11%; in the experiment filed under Homo sapiens, 16%; in [7] it was 8.33%; in [8] it was 12.7%; in experiment [9], -22.3%.

As for `CCc1nc(CN2CCCC(N(C)Cc3cnn(C)c3)C2)no1` (stereo unspecified), the Percent Effect in experiment [1] was -1.5%; in [2], 8.22%; in experiment [3], -0.902%; in experiment [4], 3.69%; with Trypanosoma cruzi it was 2.74%; in experiment [5], 5.91%. For the same molecule, the Percent Effect in [6] was 9.23%; in the experiment listed under Homo sapiens, -2.09%; in [7], 1.07%; in experiment [8], 2.5%; in experiment [9] it was -3.19%.

On to `CCc1nc2n(n1)CC(NCC(=O)Nc1cc(C)on1)CC2` (stereo unspecified), for which the Percent Effect in experiment [1] was -7.96%; in experiment [2] it was 5.06%; in experiment [3] it was -1.49%; in experiment [4], 2.07%; with Trypanosoma cruzi it was -7.27%; in experiment [5], 0.38%. Besides, the Percent Effect in [6] is 17.1%; in the experiment listed under Homo sapiens, 22.4%; in experiment [7], -3.45%; in experiment [8], -8.86%; in [9], -4.18%.

As for `O=C(CC1CC1)N1CCC2(CC1)CN(c1ncccn1)CCO2`, the Percent Effect was -2.48% in experiment [1]; 2.67% in [2]; 5.17% in experiment [3]; 6.83% in [4]; -6.89% in the experiment with Trypanosoma cruzi; -5.83% in experiment [5]. For the same molecule, the Percent Effect in [6] is 5.9%; in the experiment listed under Homo sapiens it was 9.78%; in experiment [7], -5.32%; in [8], -1.28%; in experiment [9], -7.95%.

For the molecule `NC(=O)COc1ccc(CNCc2ccc(F)c(F)c2)cc1`, the Percent Effect is -4.2% in experiment [1]; 6.94% in experiment [2]; 2.35% in experiment [3]; -0.752% in experiment [4]; 0.486% in the experiment on Trypanosoma cruzi; 3.53% in experiment [5]. Moreover, the Percent Effect in experiment [6] is 11.2%; in the experiment filed under Homo sapiens it was -7.28%; in [7], 7.37%; in experiment [8], 7.69%; in experiment [9], -2.75%.

Turning to `Cc1csc(N2CCN(C(=O)CCNc3ncccn3)CC2)n1`, the Percent Effect is -4.07% in experiment [1]; 16.2% in [2]; -2.35% in experiment [3]; -1.96% in experiment [4]; 1.42% with Trypanosoma cruzi; -6.41% in [5]. In addition, the Percent Effect in [6] was 5.04%; in the experiment filed under Homo sapiens it was 14.1%; in experiment [7] it was -61.6%; in [8], 16.1%; in experiment [9] it was -9.84%.

Regarding `COc1cc(CN(C(=O)Nc2cccnc2OC)C2CC2)ccc1O`, the Percent Effect in experiment [1] is -3.67%; in [2] it was 2.6%; in experiment [3], 7.29%; in [4], 11.9%; in the experiment on Trypanosoma cruzi it was -2.25%; in experiment [5] it was -0.712%. The Percent Effect in [6] was 5.91%; in the experiment filed under Homo sapiens, 23.5%; in [7], 3.88%; in [8], 12.2%; in experiment [9], -4.72%.

In the case of `CCOC(=O)[C@]12CCCN(Cc3ccco3)C[C@H]1CN(CCN(C)C)C2`, the Percent Effect in [1] is -2.71%; in experiment [2], 7.79%; in [3], 3.96%; in experiment [4], 8.64%; with Trypanosoma cruzi, -0.888%; in [5], -0.645%. The Percent Effect in experiment [6] is 14.4%; in the experiment filed under Homo sapiens it was 2.34%; in experiment [7] it was 1.06%; in [8], 8.97%; in experiment [9], -6.8%.
